Results taken from PubChem BioAssay AID651784 (National Center for Advancing Translational Sciences (NCATS), 2012).
Inconclusive results are not listed. Activity calls are given as the source filed them. The call rests on the fitted dose curve; in most records, active means well fitted inhibition curve with a large enough effect; inconclusive means small, poorly fitted or top-dose-only effect; inactive means no such curve, though single readings can be large or run the other way.
Potency means the concentration at half of the fitted maximal effect.

Test: Acumen qHTS Assay for Inhibitors of the mTORC1 Signaling Pathway in MEF (Tsc2-/-, p53-/-) Cells: Hit Validation;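 further: phospho-rpS6 Ser235/236 immunofluorescence normalized to propidium iodide cell count; nearly all actives have a fitted effect of over 65% in size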;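 on activity change, negative = inhibition: cells exposed to compound for 24 hours; plate controls were DMSO for no effect and 7.5 nM rapamycin control for full effect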
Settings: Acumen imaging; activity change, negative = inhibition: at 37.3 µM (top of the series)
CCN(CC)S(=O)(=O)c1ccc(NC(=O)CCc2c(C)nc3cc(-c4ccc(Cl)cc4)nn3c2C)cc1 gave an activity change, negative = inhibition of -101%. Work on CN1CCC(Nc2ncc3ncnc(Nc4ccc(F)c(Cl)c4)c3n2)CC1 yielded an activity change, negative = inhibition of -95%. In the case of COc1ccc(NC(=O)C(NC(=O)/C=C\c2ccc3c(c2)OCO3)c2ccccc2)cc1 (stereo not drawn), the Potency is reported as 11.7 µM (active). With Cc1cccc(NS(=O)(=O)c2ccc3[nH]c4c(c3c2)CCCCCC4)c1 the Potency was 5.21 µM (active). With CC1CCCN(CCCNC(=O)c2ccc3c(c2)N(Cc2ccc(Cl)cc2)C(=O)c2ccccc2S3(=O)=O)C1 (stereo not drawn) the Potency was 13.1 µM (active). In the case of CCc1cnc2c(c1SCC(=O)NCc1ccc(F)cc1)c(=O)n(C)c(=O)n2C, the activity change, negative = inhibition is reported as 5.42%. In the case of O=C(Nc1ccccc1F)c1nc(S(=O)(=O)Cc2ccccc2F)ncc1Cl, the Potency is reported as 2.93 µM (active). In the case of Cc1ccc(CN2C(=O)C(O)(CC(=O)c3ccc(C)cc3)c3ccccc32)cc1 (stereo not drawn), the Potency is reported as 4.65 µM (active). In the case of CCNC(=O)c1c(NC(=O)c2nc(S(=O)(=O)CC)ncc2Cl)sc2c1CCCC2, the Potency is reported as 1.31 µM (active). Cn1nc(-c2ccc(OCC(=O)Nc3ccccc3)cc2)c2ccccc2c1=O gave an activity change, negative = inhibition of -11.2%. With COc1ccc(C(=O)N2CCN(C(=O)COc3ccc(Br)cc3)CC2)cc1OC the activity change, negative = inhibition was -17.7%. Work on CC1CCN(S(=O)(=O)c2ccc(C(=O)Nc3sc4c(c3C(N)=O)CC(C)(C)NC4(C)C)cc2)CC1 yielded an activity change, negative = inhibition of -107%. COc1cc(OC)cc(C(=O)NCCc2csc(-c3cccc(C)c3)n2)c1 gave an activity change, negative = inhibition of -7.07%. With COc1ccc(-c2ccc(CCC(=O)O)n2-c2ccccc2O)cc1 the activity change, negative = inhibition was -2.33%. Work on COc1cccc(-c2nc(S(=O)(=O)c3ccc(Cl)cc3)c(NCc3ccccc3)o2)c1 yielded an activity change, negative = inhibition of 29.5%. In the case of CCOC(=O)N1CCN(Cc2nc3cc(NC(=O)c4ccccc4OC)ccc3n2C(C)C)CC1, the activity change, negative = inhibition is reported as -28.8%. With O=C(Cn1c(=O)c2cccn2c2ccccc21)NCc1ccccc1F the activity change, negative = inhibition was 18.1%. For CCOc1cc(CNc2ccc(O)cc2)ccc1OCc1ccc(Cl)cc1, the activity change, negative = inhibition was -17.1%. For CCS(=O)(=O)c1ncc(Cl)c(C(=O)Nc2ccccc2)n1, the Potency was 1.31 µM (active). In the case of CC(=O)Nc1ccc2nc(-c3cc(C)ccc3C)[nH]c2c1, the activity change, negative = inhibition is reported as -21.9%. CCOc1ccc(NC(=O)N(Cc2c[nH]c3ccccc23)C2CCCCCC2)cc1 showed an activity change, negative = inhibition of -15.9%. CCOc1ccccc1NC(=O)CSc1cc(=O)n(CC)c2ccccc12 showed an activity change, negative = inhibition of 1.04%. In the case of Cc1c(C(=O)OC2CCC(C)CC2)[nH]c2c1C(=O)CC(c1ccccc1Cl)C2 (stereo not drawn), the activity change, negative = inhibition is reported as -43.7%. With CCCCOc1cccc(C(=O)N(Cc2cccs2)c2ccc(OC)cc2)c1 the Potency was 16.5 µM (active). Cc1ccc2oc(-c3ccc(Cl)cc3)c(O)c(=O)c2c1 showed an activity change, negative = inhibition of -44.5%. Cc1ccc(NC(=O)CCS(=O)(=O)c2ccc3nc(C)sc3c2)cc1 gave an activity change, negative = inhibition of -65.5%. With CCOC(=O)c1c(C)[nH]c(CCC(=O)NCCCN2CCN(c3cc(C)ccc3C)CC2)c1C the Potency was 16.5 µM (active). With Cc1ccc(C(=O)/C=C/c2cn(CC(O)CN3CCCCCC3)c3ccccc23)cc1 (stereo not drawn) the Potency was 18.5 µM (active). For CC(=O)Nc1ccc(NC(=O)c2nc(S(=O)(=O)Cc3ccc(F)cc3)ncc2Cl)cc1, the Potency was 2.61 µM (active). For COc1ccc(OCC(O)Cn2c(=N)n(CCN3CCCCC3)c3ccccc32)cc1 (stereo not drawn), the Potency was 16.5 µM (active). Compound CCOC(=O)N1CCN(Cc2nc3cc(NC(=O)c4ccc([N+](=O)[O-])cc4)ccc3n2C(C)C)CC1 has an activity change, negative = inhibition of -17.8%. For COc1ccc(NS(=O)(=O)c2ccc(-n3cccn3)cc2)cc1OC, the activity change, negative = inhibition was -78.8%. In the case of Cc1cc(C)c(NC(=O)C2CCN(c3nc4ccccc4n4cccc34)CC2)c(C)c1, the Potency is reported as 14.7 µM (active). Work on CCOc1ccc(NC(=O)CSc2oc(-c3ccccc3)nc2S(=O)(=O)c2ccc(Cl)cc2)cc1 yielded an activity change, negative = inhibition of -112%. In the case of CCC(Sc1nncn2c1cc1oc(C)cc12)C(=O)Nc1ccc(F)cc1 (stereo not drawn), the activity change, negative = inhibition is reported as 12.3%. With CCc1ccc(S(=O)(=O)N(C(=O)Oc2ccccc2)c2ccc3oc(C)c(C(=O)OC)c3c2)cc1 the activity change, negative = inhibition was -70.3%. COc1ccc(Cn2c(C(=O)O)c(CNCc3ccc(SC)cc3)c3ccc(OC)cc32)cc1 showed an activity change, negative = inhibition of -12.2%. With CCS(=O)(=O)c1oc(-c2ccc(F)cc2)nc1S(=O)(=O)c1ccccc1 the Potency was 0.369 µM (active).
